KCNQ2 pot: potentiators of rat KCNQ2 potassium channel; B-score at 10 µM; Potassium voltage-gated channel subfamily KQT member 2 (Rattus norvegicus), O88943; CHO-K1 KCNQ2, FluxOR thallium flux fluorescence; hits give high values; hit rate 0.54% among 310,000;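 active = fluorescence ratio B-score at least 3 SD of library B-scores, with initial fluorescence B-score within 3 of them, cut at about 5.3 in these data; same plate scores as AID 2156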;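 note: B-score of peak minus minimum over baseline fluorescence ratio after K+ and Tl+ stimulus; positive B-score means potentiation of KCNQ2 with more thallium influx and brighter signal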
KCNQ2 block: rat KCNQ2 potassium channel inhibitors, primary screen, cell-based, CHO-K1, FluxOR thallium flux, B-score; hit rate 1.1% among 310,000; Potassium voltage-gated channel subfamily KQT member 2 (Rattus norvegicus), O88943; B-score at 10 µM; 20 min; hits give low values; AID 2156, 2009;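 active = fluorescence ratio B-score at most minus 3 library SDs, with starting brightness B-score within 2 library SDs, cut at about -5.5 in these data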
Kir21 conf inh: mouse Kir2.1 channel blockers, retest, confirmation, cell-based, FluxOR thallium flux, duplicate; shares compounds with KCNQ2 pot; Kir2.1-expressing cells, FluxOR thallium flux fluorescence; hits give low values; Tl flux remaining, % of negative control (hits give low values), % at 10 µM; hit rate 41% among 2,300; AID 2032, 2009;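 active = Primary-screen hit whose thallium flux fell at least 3 control SD below untreated wells in both duplicates, with normal baseline fluorescence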;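 note: 0% = blank wells without stimulus and 100% = stimulated no-compound controls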
Target sequence (P35561 whole entry, looked up): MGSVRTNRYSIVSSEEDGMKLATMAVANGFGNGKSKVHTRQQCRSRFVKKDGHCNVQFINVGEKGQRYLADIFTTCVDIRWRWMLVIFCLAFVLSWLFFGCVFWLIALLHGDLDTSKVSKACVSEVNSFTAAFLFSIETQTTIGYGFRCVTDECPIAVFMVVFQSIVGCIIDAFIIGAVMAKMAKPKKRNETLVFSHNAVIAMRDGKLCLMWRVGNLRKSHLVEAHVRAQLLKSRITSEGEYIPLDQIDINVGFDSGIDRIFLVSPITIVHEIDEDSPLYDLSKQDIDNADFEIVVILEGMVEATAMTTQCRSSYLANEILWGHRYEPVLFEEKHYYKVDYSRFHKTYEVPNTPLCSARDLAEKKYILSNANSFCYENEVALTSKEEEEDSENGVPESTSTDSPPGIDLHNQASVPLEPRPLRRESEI
HEK293 ctr: parental HEK293 activity in Kir2.1 inhibitor counter-screen; shares compounds with KCNQ2 pot; parental HEK293 cells, FluxOR thallium flux fluorescence; 0% = unstimulated blank wells; FluxOR signal as % of negative control (100 = no effect), % at 10 µM; hit rate 19% among 2,300;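 active = dye signal at least 3 control SD above or below untreated wells in both duplicates, raw fluorescence within 3, either direction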;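 note: percent is based on the flux ratio of peak minus minimum fluorescence over baseline F0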
CHO-K1 Tl ctr: nonspecific thallium flux increase in parental CHO-K1, confirmation, counter-screen for KCNQ2 potentiator project, cell-based, FluxOR thallium flux, duplicate | shares compounds with KCNQ2 pot | parental CHO-K1 cells, FluxOR thallium flux fluorescence; zero = vehicle mean+3SD, 100% = vehicle-minus-blank window | activity increase over 3SD of controls, % at 10 µM | hit rate 43% among 1,200;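 active = signal rise of at least 3 SD above the untreated control mean, in both duplicate wells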;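 note: counter screen of KCNQ2 potentiator hits so any rise reflects channel-independent effects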
KCNQ1 sel pot: human KCNQ1 channel potentiation off-target, confirmation, selectivity assay for KCNQ2 potentiator project, cell-based, CHO, FluxOR thallium flux; shares compounds with KCNQ2 pot; CHO KCNQ1 stable, FluxOR thallium flux fluorescence; beyond 3SD, as % of vehicle-control signal; activation over 3SD threshold, % at 10 µM; hit rate 28% among 1,200; AID 2283, 2010;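 active = fluorescence ratio rise of at least 3 SD of vehicle wells above their mean, in both replicate wells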;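 note: 0% = vehicle mean plus 3 SD and 100% = vehicle minus unstimulated blank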
KCNQ2 pot conf: rat KCNQ2 channel potentiators, confirmation, cell-based, CHO, FluxOR thallium flux, duplicate; potentiation, less the hit threshold, % at 10 µM; shares compounds with KCNQ2 pot; hit rate 68% among 1,200; CHO-KCNQ2 cells, FluxOR thallium flux fluorescence;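 active = fluorescence ratio rising 3 SD or more over the vehicle control mean in both replicates, plus primary screen hit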;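 note: peak minus minimum thallium fluorescence divided by baseline after K/Tl stimulus; 0% = vehicle mean plus 3 SD and 100% = vehicle minus unstimulated blank difference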
Kir21 spec: mouse Kir2.1 channel activation off-target, confirmation, selectivity assay for KCNQ2 potentiator project, cell-based, HEK293, FluxOR thallium flux | shares compounds with KCNQ2 pot | HEK293 Kir2.1, FluxOR thallium flux fluorescence | activity over 3SD threshold, % at 10 µM | hit rate 2% among 1,200 | AID 2345, 2010;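 active = fluorescence ratio rise of at least 3 SD above the vehicle-control mean, seen in both replicates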;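 note: 0% = vehicle mean plus 3 SD and 100% = vehicle minus no-stimulus blank window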
KCNQ2 W236L MoA: potentiators of retigabine-insensitive KCNQ2 W236L, mechanism study for KCNQ2 potentiator project, cell-based, rat KCNQ2 W236L, CHO, automated patch clamp | shares compounds with KCNQ2 pot | automated patch clamp current | current increase over 3SD of negative controls (%), hits give high values, % at 25 µM | hit rate 10% among 940;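 active = current increase at least 3 SD of the untreated controls above them in both duplicate recordings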
* = called active by the depositor. Most compounds without a hit are left out; they make up all but 1.6% or so of the library.

How did CCSc1nnc(N2C(=O)c3ccc(C(=O)c4ccc(C(=O)O)cc4)cc3C2=O)s1 do in these assays?
KCNQ2 block: inactive

How did NCCOc1ccc(C23CC4CC(CC(C4)C2)C3)cc1 do in these assays?
KCNQ2 block: inactive

What do the screens show for `COc1cccc(N2C(=O)C3CCCN3C2=S)c1` (configuration not stated)?
KCNQ2 block: inactive

What do the screens show for `COc1ccccc1NC(=O)c1nn(C)c(C(=O)Nc2ccccc2OC)c1[N+](=O)[O-]`?
KCNQ2 block: inactive

Results for O=C(OCc1cccc([N+](=O)[O-])c1)c1ccncc1 ?
KCNQ2 pot: 6.6*; KCNQ2 block: inactive; Kir21 conf inh: inactive; HEK293 ctr: 142%*; CHO-K1 Tl ctr: -5; KCNQ1 sel pot: -19; KCNQ2 pot conf: 1.0*; Kir21 spec: -33; KCNQ2 W236L MoA: inactive

Results for Cc1ccc(S(=O)(=O)N2CCCOC2CNC(=O)C(=O)NC2CCCC2)cc1 (configuration not stated) ?
KCNQ2 pot: 0.01; KCNQ2 block: inactive

What do the screens show for `Cc1ccccc1CN1CCN(Cc2ccccc2C(F)(F)F)CC1`?
KCNQ2 block: inactive

Results for CSc1ccc(S(=O)(=O)NC(C)c2ccccc2)cc1 (configuration not stated) ?
KCNQ2 pot: 1.2; KCNQ2 block: inactive; Kir21 conf inh: 42%*; HEK293 ctr: inactive

What do the screens show for `CCCCCCCCCCCNC(=O)c1ccoc1C`?
KCNQ2 pot: 13*; KCNQ2 block: inactive; CHO-K1 Tl ctr: -20; KCNQ1 sel pot: 66*; KCNQ2 pot conf: 37*; Kir21 spec: -64; KCNQ2 W236L MoA: inactive

How did CCc1ccc(NC(=O)Cc2ccc(NC3=NC4CS(=O)(=O)CC4S3)cc2)cc1 (configuration not stated) do in these assays?
KCNQ2 block: inactive

What do the screens show for `COc1cc(/C=C/c2ccc3cccc(O)c3n2)ccc1O`?
KCNQ2 pot: 17*; KCNQ2 block: inactive; Kir21 conf inh: inactive; HEK293 ctr: 142%*; CHO-K1 Tl ctr: 7.5*; KCNQ1 sel pot: 35*; KCNQ2 pot conf: 12*; Kir21 spec: -37; KCNQ2 W236L MoA: inactive

Results for CCOc1ccc2[nH]c(SCC(=O)OC)c([N+](=O)[O-])c2c1 ?
KCNQ2 block: inactive

What do the screens show for `O=C(Nc1cc(C(F)(F)F)cc(C(F)(F)F)c1)c1ccc(Cn2cc(C(F)(F)F)ccc2=O)cc1`?
KCNQ2 block: inactive

How did COc1ccc(N2CCOCC2)c(NC(=O)COc2cccc(C)c2C)c1 do in these assays?
KCNQ2 block: inactive

What do the screens show for `Cc1cc(C(C)(C)C)cc(C)c1C[n+]1ccc2ccccc2c1`?
KCNQ2 block: inactive

Results for CCc1ccc(OCC(=O)Nc2ccc3[nH]ncc3c2)cc1 ?
KCNQ2 block: inactive

How did CC(=O)N1CCN(C(=S)NC(=O)c2ccc(S(=O)(=O)N3CCOCC3)cc2)CC1 do in these assays?
KCNQ2 pot: 0.2; KCNQ2 block: inactive

How did COCCNc1c2c(nc3c(-c4ccccc4)c(C)nn13)CCCC2 do in these assays?
KCNQ2 block: inactive

What do the screens show for `Cc1nn(C)c2nc(-c3cccs3)cc(C(F)(F)F)c12`?
KCNQ2 block: inactive

What do the screens show for `CN[C@H]1CC[C@@H](c2ccc(Cl)c(Cl)c2)c2ccccc21`?
KCNQ2 block: inactive; Kir21 conf inh: 32%*; HEK293 ctr: inactive

Results for O=C(NNC1=C(C(=O)C(F)(F)F)CCC1)c1ccc(Br)cc1 ?
KCNQ2 pot: 4.8; KCNQ2 block: inactive

What do the screens show for `O=C(NCCO)C(=O)c1c(-c2ccc(Cl)cc2)cc2ccccn12`?
KCNQ2 block: inactive

Results for Cn1c(CC(=O)Nc2ccccc2)nnc1SCC(=O)NC1CCCC1 ?
KCNQ2 block: inactive

Results for NC(=O)c1ccc(SCC(=O)OCC(=O)N2CCCC2=O)c([N+](=O)[O-])c1 ?
KCNQ2 pot: 0.56; KCNQ2 block: inactive

What do the screens show for `Cc1occc1C(=O)NNC(=O)COc1ccc(Br)cc1Br`?
KCNQ2 block: inactive

How did COc1ccccc1-c1nnc(Nc2nc3c(OC)cccc3s2)o1 do in these assays?
KCNQ2 block: inactive

How did CC(=O)N1CCN(C(=O)c2cc(S(=O)(=O)N3CCCCC3)ccc2Cl)CC1 do in these assays?
KCNQ2 pot: 0.02; KCNQ2 block: inactive

What do the screens show for `CCOc1cc(/C=C2/C(=O)ON=C2C)cc(Br)c1O`?
KCNQ2 pot: 0.24; KCNQ2 block: inactive

What do the screens show for `C=CCNC(=O)/C(C#N)=C/c1ccc(C(=O)O)cc1`?
KCNQ2 pot: 0.4; KCNQ2 block: inactive

What do the screens show for `Cc1cccc(/C=N/NC(=O)c2ccccc2OCc2cccc(Br)c2)n1`?
KCNQ2 block: inactive

Results for C#CCNC(=O)C1=C[C@@H](c2ccc(C#C)cc2)C[C@@H](OCc2ccc(CO)cc2)O1 ?
KCNQ2 block: inactive; Kir21 conf inh: 66%*; HEK293 ctr: inactive

Bioassay records from PubChem.
